A short description of experiment [1]: qHTS profiling of the MIPE4 collection as inhibitors of Plasmodium falciparum (3D7) proliferation (AID 743344).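 Further: scaled between DMSO vehicle wells and 0.29 µM artemisinin as full inhibition.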 The conditions noted are these: P. falciparum 3D7 in erythrocytes, SYBR Green DNA fluorescence, 72 h; at 28.5 µM unless noted. The method in brief: (§1)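 Parasite DNA was quantified by SYBR Green I fluorescence (ex 485, em 535 nm) after overnight lysis in saponin/Triton buffer at room temperature. Cultures at 0.3% parasitemia and 2.5% hematocrit were first exposed to compound for 72 h at 37 C; signals were normalised to artemisinin (0.29 uM) and vehicle wells.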

Experiment [2] can be described thus: qHTS profiling of the MIPE4 collection as inhibitors of Plasmodium falciparum (DD2) proliferation (AID 743345). The conditions noted are these: P. falciparum Dd2 in erythrocytes, SYBR Green DNA, 72 h; at 28.5 µM unless noted. The method in brief: as §1
Experiment [3] in a line: qHTS profiling of the MIPE4 collection as inhibitors of Plasmodium falciparum (DD2) proliferation (Rep 2) (AID 743346). Conditions: P. falciparum Dd2 in erythrocytes, SYBR Green DNA, 72 h; at 28.5 µM unless noted. Put shortly:
as §1

The nature of experiment [4]: qHTS profiling of the MIPE4 collection as inhibitors of Plasmodium falciparum (HB3) proliferation (AID 743347).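 Further: plate controls were DMSO vehicle wells for no effect and artemisinin wells for full effect.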 Conditions: P. falciparum HB3 in erythrocytes, SYBR Green DNA, 72 h; at 28.5 µM unless noted. Put shortly: as §1
A short description of experiment [5]: High-throughput drug toxicity screening in the BPDCN cell line Gen2.2 (AID 1224824).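 Further: cells exposed to compounds for 48 h before reading.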 Conditions: Gen2.2 BPDCN cells; at 45.8 µM (top of the series) unless noted. Put shortly:
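CellTiter-Glo luminescence read after 48 h compound exposure at 37 C defines viability; percent activity set with DMSO as 100% and bortezomib (9.2 uM final) as 0%. 500 exponentially growing cells per well, RPMI plus 10% FBS.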

Experiment [6] in a line: High-throughput drug toxicity screening in the BPDCN cell line Cal-1 (AID 1224825). The conditions noted are these: Cal-1 BPDCN cell viability, qHTS; at 45.8 µM (top of the series) unless noted. Put shortly: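 Percent activity derived from CellTiter-Glo luminescence, scaling DMSO to 100% and 9.2 uM final bortezomib to 0%. BPDCN Cal-1 cells (500/well, RPMI plus 10% FBS) incubated with compounds 48 hours at 37C before reading.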

Experiment [7] is described as follows: qHTS assay for measurement of the activity of small molecule inhibitors on Zika virus induced Caspase-3 activity in human iPSC derived neural progenitor cells (hNPCs) (AID 1224857; active means well fitted curve in the direction sought with a large enough effect; an effect the other way counts as inactive or inconclusive; further: % of control where 0% means no effect; nearly all actives have a fitted effect of over 65% in size). Put shortly: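 Values are percent inhibition of virus-induced caspase-3/7 signal, scaled between uninfected cells and ZIKV-infected cells. Infection used 2 FFU/cell for 6 h after 1 h compound exposure.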

Experiment [8] can be described thus: qHTS assay for measurement of the activity of small molecule inhibitors on Zika virus induced Caspase-3 activity in human astrocytoma cells (AID 1224859; active means well fitted curve in the direction sought with a large enough effect; an effect the other way counts as inactive or inconclusive;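 further: plate controls were ZIKV-infected untreated cells for no effect and uninfected cells for full effect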). The method in brief: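 Compound added 1 h pre-infection; ZIKV 2 FFU/cell on SNB-19 cells, 6 h, 37 C/5% CO2. Caspase-Glo 3/7 luminescence; values as % inhibition of ZIKV-induced caspase activity.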
A short description of experiment [9]: qHTS Screen of the MIPE 4.0 Collection Against Ewings Sarcoma (RDES) (AID 1259252; active means well fitted curve in the direction sought with a large enough effect; an effect the other way counts as inactive or inconclusive; further: nearly all actives have a fitted effect of over 35% in size; further: potency means the concentration at half of the fitted maximal effect). The method in brief:
(§2)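 Cells plated in serum-containing RPMI (5% FBS) and treated with compound dilutions for 48 h. Readout luminescent viability; normalization relied on vehicle (no inhibition) and media-only columns (full inhibition).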

Experiment [10] can be described thus: qHTS Screen of the MIPE 4.0 Collection Against Ewings Sarcoma (TC71) (AID 1259253; active means well fitted curve in the direction sought with a large enough effect; an effect the other way counts as inactive or inconclusive; further: potency means the concentration at half of the fitted maximal effect; nearly all actives have a fitted effect of over 40% in size). Put shortly:
as §2

Experiment [11] is described as follows: qHTS Screen of the MIPE 4.0 Collection Against Ewings Sarcoma (EW8) (AID 1259255; active means well fitted curve in the direction sought with a large enough effect; an effect the other way counts as inactive or inconclusive; further: nearly all actives have a fitted effect of over 35% in size; further: potency means the concentration at half of the fitted maximal effect;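 on viability: 100% = DMSO-treated cells and 0% = medium-only wells without cells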). The method in brief: as §2
The nature of experiment [12]: qHTS Screen of the MIPE 4.0 Collection Against Ewings Sarcoma (TC32) (AID 1259256; active means well fitted curve in the direction sought with a large enough effect; an effect the other way counts as inactive or inconclusive; further: nearly all actives have a fitted effect of over 45% in size; further: potency means the concentration at half of the fitted maximal effect). Put shortly:
as §2

Experiment [13] can be described thus: qHTS profiling for inhibitors of Plasmodium falciparum (HB3) proliferation (AID 743324; active means well fitted curve in the direction sought with a large enough effect; an effect the other way counts as inactive or inconclusive;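 further: 100% = DMSO vehicle wells and 0% = artemisinin-treated control wells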). The conditions noted are these: Plasmodium falciparum HB3 blood-stage proliferation; at 28.7 µM (top of the series) unless noted. The method in brief:
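SYBR Green fluorescence (485 ex/535 em) of lysed cultures, incubated overnight at room temperature in the dark, quantifies parasite DNA. Infected erythrocytes at 0.3% parasitemia and 2.5% hematocrit were exposed 72 h; values normalized to DMSO and 0.29 uM artemisinin controls.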

A short description of experiment [14]: Identifying Small Molecule Inhibitors of Pancreatic Cancer Stem Cells (SN12C, Adherent) (AID 1259358; active means well fitted curve in the direction sought with a large enough effect; an effect the other way counts as inactive or inconclusive;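 further: cell survival measured after 48 h of compound exposure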). Put shortly: (§3)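 Pre-formed 14-day tumor spheroids or adherent cells dosed and incubated 48 h, 37C, 5% CO2. Viability assessed by CellTiter-Glo.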
A short description of experiment [15]: Identifying Small Molecule Inhibitors of Pancreatic Cancer Stem Cells (SN12C, Spheroid) (AID 1259360; active means well fitted curve in the direction sought with a large enough effect; an effect the other way counts as inactive or inconclusive;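 further: 100% = DMSO-treated cells and 0% = wells without cells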). The conditions noted are these: Potency: SN12C spheroid viability. Put shortly:
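Endpoint: ATP-based luminescence, 48 h drug exposure. Bortezomib at 9.2 uM final as full-kill control; DMSO vehicle as negative control; activity normalized between vehicle and cell-free wells.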

Experiment [16] in a line: Identifying Small Molecule Inhibitors of Pancreatic Cancer Stem Cells (A278, Adherent) (AID 1259361; active means well fitted curve in the direction sought with a large enough effect; an effect the other way counts as inactive or inconclusive; further: nearly all actives have a fitted effect of over 35% in size). Put shortly:
as §3

Structures are written as SMILES. Results filed as inconclusive are left out. Calls of active or inactive are those of the source. Unless noted, how the calls were made is not given here.

`c1cc(OCCN2CCCCC2)cc(-c2n[nH]c3ccc(-c4ncn[nH]4)cc23)c1` came in with a parasite growth, % of DMSO control in [1] of 8.07%. The compound also gave a parasite growth remaining, % of DMSO control (lower = more inhibition) in experiment [2] of 9.76%. For the same compound, the parasite growth, % of control (lower = inhibition) in [3] is 9.96%. In experiment [4], this compound had a growth, % of control of 3.58%. Moreover, the cell viability, % of control (lower = more cytotoxic) in experiment [5] was found to be 107%. Further, the viability (% of control) in [6] turned out to be 20.5%. Besides, the Potency entry in [7] and in experiment [8] was “inactive” each time. Besides, the values for the Potency in experiment [9] and in [10] were 10.5 µM (active) and 23.5 µM (active), respectively.

As to `C[C@@H]1CC=CC=CC=CC=C[C@@H](O[C@@H]2O[C@H](C)[C@@H](O)[C@H](N)[C@H]2O)C[C@@H]2O[C@](O)(C[C@@H](O)C[C@@H]3O[C@@H]3C=CC(=O)O1)C[C@H](O)[C@@H]2C(=O)O`, the parasite growth, % of DMSO control in experiment [1] is 46.3%. Moreover, the parasite growth remaining, % of DMSO control (lower = more inhibition) in [2] was found to be 67%. The same compound registered a parasite growth, % of control (lower = inhibition) in experiment [3] of 59%. In [4], this compound gave a growth, % of control of 52.6%. In addition, the cell viability, % of control (lower = more cytotoxic) in experiment [5] stood at 186%. The viability (% of control) in [6] was 110%. In addition, the Potency entry in experiment [7] and in [8] was “inactive” throughout. Moreover, the Potency in experiment [9] was 7.43 µM (active); in experiment [11], 11.8 µM (active); in [12] it was 14.8 µM (active).

For `CCN1CCN(c2ccc(Nc3cc(N(C)C(=O)Nc4c(Cl)c(OC)cc(OC)c4Cl)ncn3)cc2)CC1`, the parasite growth, % of DMSO control in experiment [1] worked out at 4.57%. In addition, in experiment [2], the parasite growth remaining, % of DMSO control (lower = more inhibition) was found to be 5.88%. Besides, the parasite growth, % of control (lower = inhibition) in experiment [3] is 8.62%. For the same compound, the growth, % of control in experiment [4] came out at 2.41%. For the same compound, the cell viability, % of control (lower = more cytotoxic) in experiment [5] was determined as 147%. Further, the viability (% of control) in experiment [6] was found to be 90.9%. The Potency result in [7], in experiment [8], in experiment [9], in experiment [11] and in experiment [12] was “inactive” each time.

Consider `OCCn1cc(-c2ccc3c(c2)CCC3=NO)c(-c2ccncc2)n1`, for which, in experiment [13], the remaining proliferation (% of control), lower = more inhibition worked out at 73.4%. The parasite growth, % of DMSO control in experiment [1] worked out at 67.4%. This compound returned a parasite growth remaining, % of DMSO control (lower = more inhibition) in experiment [2] of 83.9%. The same compound had a parasite growth, % of control (lower = inhibition) in experiment [3] of 74.7%. The growth, % of control in experiment [4] came out at 89.4%. In experiment [5], the cell viability, % of control (lower = more cytotoxic) amounted to 4.73%. Also, the viability (% of control) in [6] amounted to 76.4%. Moreover, the Potency result in experiment [7], in [8], in experiment [11], in experiment [14] and in [15] was “inactive” each time. Also, the Potency in experiment [9] was 26.4 µM (active). For the same compound, the IC50 (viability decrease) in [16] was 16.6 µM (active).

Turning to `CCC(=C(CC)c1ccc(O)cc1)c1ccc(O)cc1`, in experiment [1], the parasite growth, % of DMSO control worked out at 57.2%. The parasite growth remaining, % of DMSO control (lower = more inhibition) in experiment [2] was determined as 96.4%. In [3], this compound returned a parasite growth, % of control (lower = inhibition) of 84.8%. Moreover, the growth, % of control in experiment [4] came out at 90.8%. Besides, the cell viability, % of control (lower = more cytotoxic) in experiment [5] was determined as 111%. In addition, in experiment [6], the viability (% of control) amounted to 25.3%. Further, the Potency entry in experiment [7] and in [8] was “inactive” throughout. Moreover, the Potency in experiment [9] was 23.5 µM (active); in experiment [11], 26.4 µM (active).

The compound `COc1ccc(CCC(=O)Nc2nc3ccc(Cl)cc3s2)cc1OC` yielded a parasite growth, % of DMSO control in experiment [1] of 22.3%. Besides, the growth, % of control in [4] is 28.3%. In addition, the cell viability, % of control (lower = more cytotoxic) in experiment [5] is 135%. Also, the viability (% of control) in [6] amounted to 98.2%. For the same compound, the Potency entry in experiment [7] and in experiment [8] was “inactive” each time. Besides, the Potency in [9] is 20.9 µM (active); in experiment [12] it was 13.2 µM (active).

For `CN(C)CCOc1ccc(-c2nc(-c3ccc4c(c3)CCC4=NO)c(-c3ccncc3)[nH]2)cc1`, in experiment [1], the parasite growth, % of DMSO control is 4.92%. Further, the parasite growth remaining, % of DMSO control (lower = more inhibition) in experiment [2] was 6.01%. In experiment [3], this compound returned a parasite growth, % of control (lower = inhibition) of 6.72%. In [4], the growth, % of control came out at 2.95%. Besides, the cell viability, % of control (lower = more cytotoxic) in [5] stood at 7.29%. Also, the viability (% of control) in experiment [6] came to 36.1%. The Potency entry in experiment [7] and in experiment [8] was “inactive” throughout. The Potency is 33.2 µM (active) in experiment [9] and 23.5 µM (active) in [12].

(Values after PubChem BioAssay (NCATS).)
